Several values for one entry are separate records, joined by “and”; a condition that tells them apart may be missing. Equal entries are not always repeated. Activity calls are given as the source filed them. How the source made its calls: active means hit-call score of the fitted dose curve at least 0.9, where 1 is the maximum; inactive means score below 0.9.
Key:
[1] = ATG_E_Box_CIS: Attagene CIS-FACTORIAL HepG2 Assay for human Enhancer Box (E-box) (AID 2282936); settings: HepG2 E-box cis-reporter transcription, actives raise or lower the signal
In short: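 In this cell-based setup, HepG2 cells bearing transfected promoter-driven reporter units were exposed to chemicals for 24 h; reporter transcripts were amplified, 6-FAM-labelled, cut with HpaI and sized by capillary electrophoresis.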

[2] = ATG_M_61_CIS: Attagene CIS-FACTORIAL HepG2 Assay for M61 Transcription Factor (Internal Marker) (AID 2282937); settings: HepG2 Attagene CIS-FACTORIAL M61 internal marker reporter; actives raise or lower the signal
In short: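 This endpoint serves as an internal background control within a multiplexed HepG2 cis-reporter panel. Cells are exposed for 24 h; reporter mRNA is amplified, fluorescently labelled and sized by capillary electrophoresis, with DMSO as negative control.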

[3] = ATG_EGR_CIS: Attagene CIS-FACTORIAL HepG2 Assay for human Early Growth Response 1 (EGR1) (AID 2282938); settings: HepG2 Attagene CIS-FACTORIAL EGR reporter mRNA; actives raise or lower the signal
In short: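 HepG2, transient MRTU transfection (cis promoters), 24 h compound. RNA → RT (oligo-dT) → PCR → 6-FAM labelling → HpaI cut → CE fluorescence. Bidirectional fit, DMSO baseline.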

[4] = ATG_M_19_CIS: Attagene CIS-FACTORIAL HepG2 Assay for M19 Transcription Factor (Internal Marker) (AID 2282939); settings: HepG2 Attagene CIS-FACTORIAL M19 internal marker reporter; actives raise or lower the signal
In short: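 Following a 24 h exposure, RNA from transfected HepG2 cells was reverse-transcribed, PCR-amplified with reporter-specific primers, end-labelled with 6-FAM and HpaI-digested before capillary separation. Values represent gain or loss versus DMSO.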

[5] = ATG_ERE_CIS: Attagene CIS-FACTORIAL HepG2 Assay for Estrogen Response Element (ERE) (AID 2282940); settings: HepG2 ERE cis-reporter, Attagene RNA transcript; actives raise or lower the signal
In short: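 HepG2, transient cis-reporter units, 24 h exposure. RNA isolated, oligo(dT) RT, reporter-specific PCR, FAM extension, HpaI cut, CE detection. Gain/loss-of-signal vs DMSO.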

[6] = ATG_Ets_CIS: Attagene CIS-FACTORIAL HepG2 Assay for human Erythroblast Transformation Specific (ETS) (AID 2282941); settings: HepG2 ETS cis-reporter transcription, actives raise or lower the signal
In short: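 RT-PCR/capillary electrophoresis fluorescence read-out of reporter mRNA; HepG2 transient multi-reporter transfection; 24 h compound exposure; gain or loss of signal fitted bidirectionally relative to DMSO.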

[7] = molecular target: Hepatocyte nuclear factor 3-beta (Homo sapiens) (UniProt Q9Y261); test: ATG_FoxA2_CIS: Attagene CIS-FACTORIAL HepG2 Assay for human Forkhead box A2 (FOXA2) (AID 2282942); settings: HepG2 cis-reporter transcription factor activity, 24 h; actives raise or lower the signal
In short: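 Cells: HepG2, transient multiplex reporter transfection. Exposure 24 h. Detection: reporter-specific RT-PCR, fluorescent labelling, restriction digest, capillary electrophoresis. Analysis: bidirectional curve fit, DMSO as negative control.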

[8] = ATG_FoxO_CIS: Attagene CIS-FACTORIAL HepG2 Assay for human Forkhead box O (FoxO) (AID 2282943); settings: HepG2 Attagene cis-reporter, FoxO element, mRNA; actives raise or lower the signal
In short: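 HepG2 cells transiently transfected with cis-element-driven reporter units report endogenous FoxO activity. After 24 h chemical exposure, reporter mRNA quantified by RT-PCR, fluorescent labeling, HpaI digestion and capillary electrophoresis; bidirectional fit versus DMSO.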

[9] = ATG_GLI_CIS: Attagene CIS-FACTORIAL HepG2 Assay for human Zinc Finger Protein GLI1 (AID 2282945); settings: HepG2, Attagene cis-factorial reporter mRNA, GLI element; actives raise or lower the signal
In short: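 Transiently transfected HepG2 cells report endogenous transcription factor activity via cis-element-driven reporter units. After 24 h compound exposure, reporter mRNA was measured by RT-PCR with capillary electrophoresis; bidirectional fitting against DMSO baseline.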

[10] = ATG_GATA_CIS: Attagene CIS-FACTORIAL HepG2 Assay for human GATA Binding Protein (AID 2282944); settings: HepG2 GATA cis-element reporter, Attagene multiplex mRNA; actives raise or lower the signal
In short: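 DMSO serves as negative control and baseline for bidirectional fitting of reporter mRNA changes. HepG2 cells bearing transiently transfected cis-promoter reporters were exposed 24 h; transcripts detected via RT-PCR and capillary electrophoresis.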

Measured: AC50

Hepatocyte nuclear factor 3-beta (Homo sapiens), sequence (Q9Y261 whole entry, looked up): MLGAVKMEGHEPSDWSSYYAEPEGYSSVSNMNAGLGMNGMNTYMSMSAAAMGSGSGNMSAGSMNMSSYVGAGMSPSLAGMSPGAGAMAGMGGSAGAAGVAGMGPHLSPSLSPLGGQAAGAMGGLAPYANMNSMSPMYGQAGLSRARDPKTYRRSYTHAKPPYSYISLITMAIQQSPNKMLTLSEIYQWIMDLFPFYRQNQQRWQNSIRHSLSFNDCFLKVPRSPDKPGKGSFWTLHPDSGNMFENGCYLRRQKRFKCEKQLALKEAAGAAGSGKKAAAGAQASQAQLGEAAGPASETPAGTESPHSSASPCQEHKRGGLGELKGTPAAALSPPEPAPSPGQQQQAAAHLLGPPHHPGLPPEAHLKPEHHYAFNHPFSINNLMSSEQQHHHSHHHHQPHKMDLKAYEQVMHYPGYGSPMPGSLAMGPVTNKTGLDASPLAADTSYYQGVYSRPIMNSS

O=CCCCC=O
not listed: [10]
inactive: all other assays above

O=c1c(-c2ccc(O)cc2)coc2cc(O)cc(O)c12
not listed: [5] | [10]
inactive: all other assays above

CC/C(=C(/CC)c1ccc(O)cc1)c1ccc(O)cc1
not listed: [5] | [10]
inactive: all other assays above

COc1cc(C(=O)NC2CCN(C)CC2)ccc1Nc1ncc2c(n1)N(C1CCCC1)CC(F)(F)C(=O)N2C
active: [3] 2.26 µM | [6] 1.55 µM | [8] 3.63 µM
not listed: [10]
inactive: all other assays above

CN1C(=O)CC[C@H]1c1cccnc1
not listed: [5]
inactive: all other assays above

CN(C[C@@H](CC[N+]12CCC(C3CCCCC3)(CC1)CC2)c1ccc(Cl)c(Cl)c1)C(=O)c1cc(C(F)(F)F)cc(C(F)(F)F)c1
not listed: [10]
inactive: all other assays above

NCc1cccc(C2CCN(C(=O)c3ccc(C#Cc4ccccc4F)o3)CC2)c1
active: [3] 11 µM | [5] 2.81 µM
not listed: [10]
inactive: all other assays above

Cc1ncc(CO)c(CO)c1O
not listed: [5] | [10]
inactive: all other assays above

CC(C)(C)c1csc(-c2cc3cc(OCc4ccccc4CC(=O)O)ccc3o2)n1
active: [3] 14.4 µM
not listed: [10]
inactive: all other assays above

CCCCOC(=O)CC(CC(=O)OCCCC)(OC(C)=O)C(=O)OCCCC
not listed: [5] | [10]
inactive: all other assays above

O=C(O)Cc1cc(I)c(Oc2ccc(O)c(I)c2)c(I)c1
not listed: [5]
inactive: all other assays above

Clc1cc(Cl)c2c(c1)N=C1CCCCCN1C2
active: [1] 50 µM
not listed: [10]
inactive: all other assays above

CCCOC(=O)c1cc(O)c(O)c(O)c1
active: [5] 12.4 µM
not listed: [10]
inactive: all other assays above

CCCCCCCCCC(=O)O
not listed: [5] | [10]
inactive: all other assays above

OC12N=C(c3ccccc3)SC1Cc1cc(Cl)ccc12 (stereo not given)
active: [5] 1.16 µM
not listed: [10]
inactive: all other assays above

Cc1c2ccccc2c(C)c2c1ccc1ccccc12
active: [1] 8.32 µM | [4] 33.4 µM | [5] 3.55 µM
not listed: [10]
inactive: all other assays above

CCCC(=O)OCCC(C)C
active: [6] 26.8 µM
not listed: [10]
inactive: all other assays above

CC(C)(O)c1ccc(CNC(=O)c2cccnc2Oc2ccc3nonc3c2)cc1
not listed: [10]
inactive: all other assays above

CC1(C)NC(=O)N(c2ccc([N+](=O)[O-])c(C(F)(F)F)c2)C1=O
not listed: [5]
inactive: all other assays above

CCCCCCCCCCCC[N+](C)(C)C
active: [1] 33.4 µM and 22.5 µM
not listed: [5]
inactive: all other assays above
